The panel holds about 83,000 compounds, 20% with a hit somewhere; the sample as a whole holds those more often.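 For each line, cells grew in 96-well plates with the test compound present at a single concentration for 48 hours.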 Values without a mark were called inactive. The source made the active and inactive calls. Rule for the calls: active = growth percent below 10; inactive = the rest.

Some test systems named below: MALME-3M melanoma; MDA-MB-231 breast; RXF 393 renal; SF-268 CNS; SF-295 CNS; SF-539 CNS; UACC-257 melanoma; M14 melanoma; HCT-15 colon; HT29 colon; SNB-75 CNS; SNB-19 CNS; U251 CNS; PC-3 prostate; SK-MEL-5 melanoma; UACC-62 melanoma; LOX IMVI melanoma; SK-MEL-28 melanoma; SK-MEL-2 melanoma; K-562 leukemia.
Common to all, as to assay: NCI-60 one-dose screen, 48 h (100 = growth as untreated, 0 = no growth, -100 = all killed)
Settings in all cases: 10 µM unless noted

Consider `c1ccc(CNc2ncnc3ccc(-c4cnc5[nH]ncc5c4)cc23)cc1`, for which the growth was 103% with MALME-3M melanoma; 63.7% in the test with MDA-MB-231 breast; 33.8% in the test on RXF 393 renal; 58.2% with SF-268 CNS; 74.1% in the test with SF-295 CNS; 69.9% with SF-539 CNS. Further, the growth with UACC-257 melanoma is 95.4%; in the test with M14 melanoma, 94.8%; in the test with HCT-15 colon, 77%; in the test on HT29 colon, 70.6%; with SNB-75 CNS it was 54.5%; in the test on SNB-19 CNS it was 72.7%. Also, the growth in the test with U251 CNS was 81.6%; in the test with PC-3 prostate it was 70.3%; in the test on SK-MEL-5 melanoma, 88.4%; in the test on UACC-62 melanoma, 76%; in the test with LOX IMVI melanoma it was 52.7%; in the test with SK-MEL-28 melanoma, 82.7%. The growth in the test with SK-MEL-2 melanoma is 81.6%.
Turning to `Cc1cc(C(=O)Nc2sc3c(c2C(N)=O)CCC(=O)C3)ccc1OCCN1CCCCC1`, the growth in the test on K-562 leukemia is 53.2%; in the test with MALME-3M melanoma, 102%; in the test with MDA-MB-231 breast, 101%; in the test on RXF 393 renal, 112%; with SF-268 CNS, 99.4%; in the test with SF-295 CNS it was 113%. Besides, the growth in the test with SF-539 CNS is 94.2%; in the test with UACC-257 melanoma, 107%; in the test on M14 melanoma it was 108%; in the test with HCT-15 colon, 83.3%; in the test on SNB-75 CNS, 95.2%; with SNB-19 CNS, 102%. In addition, the growth in the test with U251 CNS is 96.8%; in the test with PC-3 prostate, 88.6%; in the test on UACC-62 melanoma, 100%; in the test on SK-MEL-28 melanoma it was 115%; with SK-MEL-2 melanoma, 106%.
On to `COc1cc(/C=C/C(=O)c2cc(OC)c(OC)c(OC)c2)ccc1Oc1nc(NCCO)nc(N2CCOCC2)n1`, for which the growth in the test with K-562 leukemia is 8.97% (active); with MALME-3M melanoma, 29%; in the test on MDA-MB-231 breast, 19.4%; in the test on RXF 393 renal it was -25.7% (active); with SF-268 CNS it was 9.81% (active); with SF-295 CNS, 12.6%. The growth with SF-539 CNS was -5.48% (active); in the test on UACC-257 melanoma, 47.8%; in the test with M14 melanoma, -19.1% (active); in the test on HCT-15 colon, -9.13% (active); in the test with SNB-75 CNS, 15.2%; with SNB-19 CNS, 12.4%. Further, the growth is -36.9% (active) in the test with U251 CNS; 37.7% in the test with PC-3 prostate; 3.03% (active) in the test on SK-MEL-5 melanoma; -4.12% (active) in the test with UACC-62 melanoma; 31.5% with SK-MEL-28 melanoma; -3.2% (active) with SK-MEL-2 melanoma.
Consider `CCN1CCN(S(=O)(=O)c2oc(-c3ccc(Cl)cc3)nc2C#N)CC1`, for which the growth in the test with MALME-3M melanoma is -53.6% (active); in the test with MDA-MB-231 breast, 26.7%; in the test with RXF 393 renal, -60.2% (active); with SF-268 CNS, 112%; in the test with SF-295 CNS, 108%; in the test on SF-539 CNS it was 53.1%. Moreover, the growth is 89.9% in the test with UACC-257 melanoma; -50.6% (active) in the test with M14 melanoma; -35.5% (active) in the test with HCT-15 colon; 2.82% (active) in the test on HT29 colon; 87.5% with SNB-75 CNS; 95.8% in the test with SNB-19 CNS. Moreover, the growth in the test with U251 CNS was 96.6%; in the test with PC-3 prostate it was 87.4%; with SK-MEL-5 melanoma, 95.2%; in the test with UACC-62 melanoma, 88.7%; with LOX IMVI melanoma, -89.2% (active); in the test on SK-MEL-28 melanoma it was 53.5%. The growth with SK-MEL-2 melanoma is 104%.
Turning to `NC(=O)c1cc(-c2ccc3ncnc(N4CCc5cc(F)c(Cl)cc54)c3c2)cnc1N`, the growth with K-562 leukemia is 35.2%; in the test on MALME-3M melanoma it was 25.1%; in the test on MDA-MB-231 breast, 34.5%; in the test on RXF 393 renal, -17.5% (active); in the test with SF-268 CNS, 27.6%; in the test with SF-295 CNS, 25.3%. Further, the growth was -23.4% (active) in the test with SF-539 CNS; 54.8% in the test on UACC-257 melanoma; 38.3% with M14 melanoma; 25.8% with HCT-15 colon; -25% (active) with SNB-75 CNS; 39.5% with SNB-19 CNS. In addition, the growth in the test with U251 CNS was 40.8%; in the test on PC-3 prostate, 25%; with SK-MEL-5 melanoma, 52.1%; in the test on UACC-62 melanoma, 26%; in the test on LOX IMVI melanoma, 24%; in the test on SK-MEL-28 melanoma, 28.8%. The growth in the test on SK-MEL-2 melanoma was -51.5% (active).
For the compound `CCOC(=O)c1c(Nc2ccccc2)nn2c(-c3ccco3)c(C#N)cnc12`, the growth with MALME-3M melanoma is 94.9%; in the test with MDA-MB-231 breast, 80%; in the test on RXF 393 renal it was 82.1%; with SF-268 CNS, 80.5%; in the test with SF-295 CNS, 76.7%; in the test on SF-539 CNS, 42%. Moreover, the growth in the test with UACC-257 melanoma was 112%; in the test with M14 melanoma, 107%; in the test on HCT-15 colon, 91.5%; in the test with HT29 colon, 100%; in the test with SNB-75 CNS, 30.5%; in the test with SNB-19 CNS, 78.3%. Also, the growth in the test on U251 CNS was 109%; in the test on PC-3 prostate, 86.4%; with SK-MEL-5 melanoma it was 91.3%; with UACC-62 melanoma it was 91%; in the test with LOX IMVI melanoma it was 81.4%; in the test with SK-MEL-28 melanoma, 90.6%.
On to `CC(C)(C)Nc1nc2c(OCCc3ccccc3)cccn2c1-c1ccccc1Cl`, for which the growth in the test with K-562 leukemia is 0.922% (active); in the test with MALME-3M melanoma, -32% (active); in the test on MDA-MB-231 breast, -32.6% (active); in the test with RXF 393 renal it was -43.6% (active); in the test with SF-268 CNS it was 22.9%; in the test on SF-295 CNS, -56.8% (active). In addition, the growth in the test with SF-539 CNS was -74.7% (active); in the test on UACC-257 melanoma, 1.9% (active); with M14 melanoma it was 0.193% (active); in the test with HCT-15 colon it was -72.1% (active); in the test with SNB-75 CNS it was 34.5%; in the test with SNB-19 CNS, 18.4%. Besides, the growth is -44.7% (active) in the test on U251 CNS; -40% (active) in the test with PC-3 prostate; -92.5% (active) in the test with SK-MEL-5 melanoma; -42.1% (active) in the test on UACC-62 melanoma; -96% (active) in the test with LOX IMVI melanoma; 0.829% (active) with SK-MEL-28 melanoma. Also, the growth in the test on SK-MEL-2 melanoma was -76.2% (active).

Values taken from PubChem BioAssay (NCI).
